This is an account of results in PubChem BioAssay (EPA / NIEHS).

Inconclusive results are not listed. Activity calls are given as the source filed them. The calls were made as follows: active = hit-call score of the fitted dose curve at least 0.9, where 1 is the maximum; inconclusive = response in the unintended direction; inactive = score below 0.9.

Assay [1] addresses human Peripheral-type Benzodiazepine Receptor (PBR), TSPO (gene 706) (UniProt P30536). Put plainly: NVS_MP_hPBR: NovaScreen (NVS) Membrane Protein Assay for human Peripheral-type Benzodiazepine Receptor (PBR) (AID 2283331).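 Also: hits reduce radioligand binding relative to DMSO baseline.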 In short, it runs like this:
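Radioligand displacement on human colonic cell membranes, 1 h incubation; bound radioactivity by filtration and scintillation counting. Primary screen in duplicate at 25 uM single concentration, actives followed up in concentration series; loss of binding versus DMSO.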

The target in assay [2] is rat Peripheral-type Benzodiazepine Receptor (PBR), Tspo (gene 24230) (UniProt P16257). Description: NVS_MP_rPBR: NovaScreen (NVS) Membrane Protein Assay for rat Peripheral-type Benzodiazepine Receptor (PBR) (AID 2283335). In outline: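 Rat kidney membranes; radioligand binding with displacement, filter-based scintillation counting, 1 h incubation. Primary screen in duplicate at 25 uM, actives followed in concentration series; loss of binding vs DMSO.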

The target of assay [3] is bovine Estrogen Receptor (ER), ESR1 (gene 407238) (UniProt P49884). Description: NVS_NR_bER: NovaScreen (NVS) Nuclear Receptor Binding Assay for bovine Estrogen Receptor (ER) (AID 2283345).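 Also: actives lower the bound radioligand count which means they displace the ER ligand.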 In outline:
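Bovine uterine membranes; tritiated or iodinated radioligand; competitive displacement; 18 h; scintillation read; DMSO negative control; 25 uM duplicates, then concentration series for actives.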

The target in assay [4] is human Constitutive Androstane Receptor (CAR), NR1I3 (gene 9970) (UniProt Q14994). Description: NVS_NR_hCAR_Agonist: NovaScreen (NVS) Nuclear Receptor Binding Assay for human Constitutive Androstane Receptor Agonism (CAR) (AID 2283328). Here is the method:
NVS_NR_hCAR_Agonist is a biochemical, single-readout assay that uses extracted gene-proteins in a cell-free assay. Measurements were taken 1 hour after chemical dosing in a 384-well plate.NVS_NR_hCAR_Agonist is one of one assay component(s) measured or calculated from the NVS_NR_hCAR_Agonist assay. It is designed to make measurements of fluorescent resonance energy transfer, a form of binding reporter, as detected with fluorescent resonance energy transfer signals by Time-Resolved Fluorescence Resonance Energy Transfer (TR-FRET) technology.Data from the assay component NVS_NR_hCAR_Agonist was analyzed into 1 assay endpoint. This assay endpoint, NVS_NR_hCAR_Agonist, was analyzed in the positive analysis fitting direction relative to DMSO as the negative control and baseline of activity. Using a type of binding reporter, gain-of-signal activity can be used to understand changes in the binding as they relate to the gene NR1I3. Furthermore, this assay endpoint can be referred to as a primary readout, because the performed assay has only produced 1 assay endpoint. To generalize the intended target to other relatable targets, this assay endpoint is annotated to the nuclear receptor intended target family, where the subfamily is non-steroidal. […]

Assay [5] addresses human Androgen Receptor (AR), AR (gene 367) (UniProt P10275). Description: NVS_NR_hAR: NovaScreen (NVS) Nuclear Receptor Binding Assay for human Androgen Receptor (AR) (AID 2283332). In short, it runs like this:
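LnCAP cell-free extract; radioligand displacement read by scintillation counting after 20 h. Primary screen single concentration 25 uM in duplicate, actives then run as concentration series; loss-of-signal fitted relative to DMSO baseline.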

Assay [6] addresses chimpanzee Androgen Receptor (AR), AR (gene 747460) (UniProt O97775). Put plainly: NVS_NR_cAR: NovaScreen (NVS) Nuclear Receptor Binding Assay for chimpanzee Androgen Receptor (AR) (AID 2283346).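 Also: a loss of bound radioligand signal versus DMSO counts as binding.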 In outline: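 Radioligand binding to chimpanzee AR expressed in Sf9/Sf21 cells, cell-free, measured 72 h after dosing by lysate-based scintillation counting. Loss of signal vs DMSO; initial duplicate screen at 25 uM, actives retested in concentration series.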

The target in assay [7] is Estrogen receptor (Homo sapiens) (UniProt P03372). Put plainly: NVS_NR_hER: NovaScreen (NVS) Nuclear Receptor Binding Assay for human Estrogen Receptor (ER) (AID 2283348). In outline:
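Radioligand competitive displacement binding to estrogen receptor from MCF7 extract, cell-free; 18 h after dosing, scintillation read-out. Primary screen in duplicate at 25 uM; actives followed up in concentration series; loss of signal vs DMSO.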

Assay [8] addresses human Constitutive Androstane Receptor (CAR), NR1I3 (gene 9970) (UniProt Q14994). Put plainly: NVS_NR_hCAR_Antagonist: NovaScreen (NVS) Nuclear Receptor Binding Assay for human Constitutive Androstane Receptor Antagonism (CAR) (AID 2283344). In short, it runs like this:
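Cell-free TR-FRET binding read 1 h after dosing, antagonist mode; loss of signal versus DMSO baseline. Primary screen in duplicate at a single 25 uM; actives retested in concentration series.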

The nature of assay [9]: NVS_IC_rCaBTZCHL: NovaScreen (NVS) Ion Channel Assay for Calcium Channel, Type L, Benzothiazepine Site (CaBTZCHL) (AID 2283337). In short, it runs like this: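 Scintillation counting of filter-bound radioligand gave the read-out, with reduced binding versus DMSO scored as activity. Membranes came from rat cortex and were read 1.5 h after compound addition. Chemicals were screened first in duplicate at 25 uM.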

Estrogen receptor (Homo sapiens), sequence (P03372 whole entry, looked up): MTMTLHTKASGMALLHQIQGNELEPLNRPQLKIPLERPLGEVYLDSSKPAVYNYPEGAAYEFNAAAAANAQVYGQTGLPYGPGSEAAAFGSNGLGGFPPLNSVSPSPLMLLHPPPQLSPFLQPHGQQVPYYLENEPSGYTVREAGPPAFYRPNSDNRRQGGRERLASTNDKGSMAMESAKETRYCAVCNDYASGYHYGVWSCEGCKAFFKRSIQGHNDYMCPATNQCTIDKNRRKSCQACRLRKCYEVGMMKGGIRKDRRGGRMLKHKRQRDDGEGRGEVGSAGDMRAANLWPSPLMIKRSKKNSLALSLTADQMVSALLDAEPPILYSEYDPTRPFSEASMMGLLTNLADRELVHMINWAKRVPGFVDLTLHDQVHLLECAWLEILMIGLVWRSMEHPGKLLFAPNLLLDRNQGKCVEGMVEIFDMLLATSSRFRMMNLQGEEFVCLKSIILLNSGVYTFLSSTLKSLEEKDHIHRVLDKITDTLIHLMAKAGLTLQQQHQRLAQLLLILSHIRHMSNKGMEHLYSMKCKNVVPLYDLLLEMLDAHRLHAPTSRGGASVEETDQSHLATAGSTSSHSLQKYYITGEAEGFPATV
human Peripheral-type Benzodiazepine Receptor (PBR), TSPO (gene 706), sequence (P30536 whole entry, looked up): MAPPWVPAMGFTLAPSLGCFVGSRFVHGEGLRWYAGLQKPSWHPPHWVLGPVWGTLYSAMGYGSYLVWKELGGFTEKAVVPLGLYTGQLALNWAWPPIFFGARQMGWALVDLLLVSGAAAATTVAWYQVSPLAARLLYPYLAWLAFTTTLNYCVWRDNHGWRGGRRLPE
chimpanzee Androgen Receptor (AR), AR (gene 747460), sequence (O97775 whole entry, looked up): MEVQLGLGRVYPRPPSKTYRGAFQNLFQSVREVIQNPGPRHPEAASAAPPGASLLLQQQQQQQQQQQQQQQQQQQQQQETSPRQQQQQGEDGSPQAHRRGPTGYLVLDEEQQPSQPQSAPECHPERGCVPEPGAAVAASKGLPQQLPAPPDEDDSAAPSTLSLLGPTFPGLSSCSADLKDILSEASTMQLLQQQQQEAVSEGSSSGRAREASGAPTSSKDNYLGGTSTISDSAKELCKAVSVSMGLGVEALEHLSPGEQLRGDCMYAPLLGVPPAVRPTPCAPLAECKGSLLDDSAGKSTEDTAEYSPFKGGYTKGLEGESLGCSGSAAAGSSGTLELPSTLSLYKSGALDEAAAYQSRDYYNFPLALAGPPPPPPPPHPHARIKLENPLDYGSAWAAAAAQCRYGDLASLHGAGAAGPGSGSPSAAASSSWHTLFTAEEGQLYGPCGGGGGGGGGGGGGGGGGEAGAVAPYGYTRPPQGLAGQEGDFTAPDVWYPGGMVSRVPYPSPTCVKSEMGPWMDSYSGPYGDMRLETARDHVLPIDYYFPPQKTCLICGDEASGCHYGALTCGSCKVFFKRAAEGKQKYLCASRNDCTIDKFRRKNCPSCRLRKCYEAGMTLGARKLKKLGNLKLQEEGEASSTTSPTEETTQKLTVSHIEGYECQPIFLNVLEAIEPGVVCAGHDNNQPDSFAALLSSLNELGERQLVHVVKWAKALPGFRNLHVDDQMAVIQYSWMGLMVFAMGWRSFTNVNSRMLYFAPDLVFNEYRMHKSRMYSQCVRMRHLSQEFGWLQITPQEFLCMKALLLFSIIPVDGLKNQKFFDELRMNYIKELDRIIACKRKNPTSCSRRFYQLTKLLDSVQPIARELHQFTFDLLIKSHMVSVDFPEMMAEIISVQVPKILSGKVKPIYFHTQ
rat Peripheral-type Benzodiazepine Receptor (PBR), Tspo (gene 24230), sequence (P16257 whole entry, looked up): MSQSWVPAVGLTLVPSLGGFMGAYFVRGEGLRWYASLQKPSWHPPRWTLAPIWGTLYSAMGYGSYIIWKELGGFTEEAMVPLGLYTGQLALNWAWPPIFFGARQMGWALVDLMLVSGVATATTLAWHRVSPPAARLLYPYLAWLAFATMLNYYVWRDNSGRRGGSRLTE
bovine Estrogen Receptor (ER), ESR1 (gene 407238), sequence (P49884 whole entry, looked up): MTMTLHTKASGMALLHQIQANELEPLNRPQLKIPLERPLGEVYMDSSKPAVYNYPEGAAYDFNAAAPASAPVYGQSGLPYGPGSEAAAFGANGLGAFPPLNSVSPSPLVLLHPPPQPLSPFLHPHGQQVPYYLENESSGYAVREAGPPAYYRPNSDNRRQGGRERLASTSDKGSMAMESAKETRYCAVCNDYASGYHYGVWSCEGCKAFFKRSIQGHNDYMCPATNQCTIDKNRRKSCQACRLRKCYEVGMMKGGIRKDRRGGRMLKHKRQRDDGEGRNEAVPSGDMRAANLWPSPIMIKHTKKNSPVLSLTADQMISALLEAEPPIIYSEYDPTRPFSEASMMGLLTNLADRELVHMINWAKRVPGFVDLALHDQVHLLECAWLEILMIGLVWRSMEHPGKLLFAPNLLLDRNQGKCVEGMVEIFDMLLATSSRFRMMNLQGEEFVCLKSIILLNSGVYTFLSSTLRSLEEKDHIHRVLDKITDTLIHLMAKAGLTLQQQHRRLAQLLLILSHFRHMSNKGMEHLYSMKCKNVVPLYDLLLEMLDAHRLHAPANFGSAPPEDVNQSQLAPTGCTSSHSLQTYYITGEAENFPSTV
human Androgen Receptor (AR), AR (gene 367), sequence (P10275 whole entry, looked up): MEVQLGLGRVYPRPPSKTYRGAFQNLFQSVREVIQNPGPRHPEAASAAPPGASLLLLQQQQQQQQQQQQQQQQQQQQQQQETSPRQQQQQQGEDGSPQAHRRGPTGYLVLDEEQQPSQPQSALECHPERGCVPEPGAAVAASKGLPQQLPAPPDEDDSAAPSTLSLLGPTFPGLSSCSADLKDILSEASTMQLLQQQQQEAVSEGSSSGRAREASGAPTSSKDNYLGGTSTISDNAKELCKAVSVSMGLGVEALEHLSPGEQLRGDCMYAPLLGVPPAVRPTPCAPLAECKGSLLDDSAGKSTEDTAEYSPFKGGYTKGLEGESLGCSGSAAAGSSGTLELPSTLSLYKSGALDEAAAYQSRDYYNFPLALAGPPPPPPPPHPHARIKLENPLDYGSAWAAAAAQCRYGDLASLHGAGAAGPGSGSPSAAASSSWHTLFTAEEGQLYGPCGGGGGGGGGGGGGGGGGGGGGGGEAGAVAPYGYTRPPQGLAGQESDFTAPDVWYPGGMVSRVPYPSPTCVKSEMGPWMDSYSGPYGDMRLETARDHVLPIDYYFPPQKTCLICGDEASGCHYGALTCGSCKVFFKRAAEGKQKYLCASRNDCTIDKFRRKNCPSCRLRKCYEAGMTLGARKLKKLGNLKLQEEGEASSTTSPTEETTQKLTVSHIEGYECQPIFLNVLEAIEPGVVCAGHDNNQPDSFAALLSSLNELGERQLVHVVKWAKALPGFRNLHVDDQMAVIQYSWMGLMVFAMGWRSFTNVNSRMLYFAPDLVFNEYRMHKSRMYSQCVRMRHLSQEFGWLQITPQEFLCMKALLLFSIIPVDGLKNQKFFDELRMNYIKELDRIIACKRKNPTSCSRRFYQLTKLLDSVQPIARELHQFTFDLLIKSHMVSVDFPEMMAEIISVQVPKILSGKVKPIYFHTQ
human Constitutive Androstane Receptor (CAR), NR1I3 (gene 9970), sequence (Q14994 whole entry, looked up): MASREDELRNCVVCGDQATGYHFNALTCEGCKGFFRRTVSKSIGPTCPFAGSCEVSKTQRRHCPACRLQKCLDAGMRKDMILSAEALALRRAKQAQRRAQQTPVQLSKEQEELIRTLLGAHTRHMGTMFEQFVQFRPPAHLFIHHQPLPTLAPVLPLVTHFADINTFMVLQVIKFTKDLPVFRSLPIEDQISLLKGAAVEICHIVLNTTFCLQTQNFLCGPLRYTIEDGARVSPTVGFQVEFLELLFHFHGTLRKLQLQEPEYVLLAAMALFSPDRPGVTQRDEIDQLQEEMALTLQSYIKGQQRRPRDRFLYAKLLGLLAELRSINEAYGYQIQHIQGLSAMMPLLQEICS

What is called AC50 is the concentration at which the activity in the assay is half-maximal. Take `Cc1cccc(OP(=O)(Oc2cccc(C)c2)Oc2cccc(C)c2)c1`: the AC50 is 1.79 µM (active) in assay [1] and 1.26 µM (active) in assay [2]. On to `Oc1c(Br)cc(Br)cc1Br`, for which the compound was classed as inactive in assay [3]. As to `O=C(N[C@H]1CN2CCC1CC2)c1ccc2c(c1)OCCO2`, the compound was called inactive in assay [4]. In the case of `CCOP(=O)(OCC)OC(=CCl)c1ccc(Cl)cc1Cl`, the half-maximal activity concentration (AC50) in [1] was 2.12 µM (active); in assay [2], 1.65 µM (active). Further, in assay [3], the compound was classed as inactive. For `COC(=O)Nc1cccc(OC(=O)Nc2cccc(C)c2)c1`, in assay [1], the AC50 was 0.323 µM (active). Consider `Nc1c(Oc2ccccc2)cc(O)c2c1C(=O)c1ccccc1C2=O`, for which the outcome in assay [5] and in [6] was inactive. `Cc1ccccc1OP(=O)(Oc1ccccc1)Oc1ccccc1`: the figures for the half-maximal activity concentration (AC50) in [1] and in assay [2] were 1.28 µM (active) and 0.284 µM (active), respectively. For `O=C1c2ccccc2C(=O)C1C(=O)C(c1ccccc1)c1ccc(Cl)cc1` (configuration not stated), the compound was called inactive in assay [2] and in assay [3]. In addition, the AC50 in assay [6] was 26.4 µM (active); in assay [7], 17.6 µM (active).

Regarding `CC(C)(C1CCC(O)CC1)C1CCC(O)CC1` (configuration not stated), in assay [3], the outcome was inactive.

`O=S1(=O)OC(c2cc(Br)c(O)c(Br)c2)(c2cc(Br)c(O)c(Br)c2)c2ccccc21`: the AC50 in [1] was 5.29 µM (active); in [6], 18.1 µM (active). The call in assay [7] was inactive. For the compound `CCOP(=S)(OCC)SCS(=O)(=O)C(C)(C)C`, the values for the AC50 in [1] and in assay [2] were 12.9 µM (active) and 2.02 µM (active), respectively. `COCC(=O)N(c1c(C)cccc1C)[C@H](C)C(=O)OC`: the call in assay [1] was inactive.

As to `CCOCn1c(-c2ccc(Cl)cc2)c(C#N)c(Br)c1C(F)(F)F`, the AC50 in assay [1] is 0.368 µM (active). Moreover, the outcome in [3] and in assay [7] was inactive. Consider `Clc1cccc(Cl)c1`, for which the outcome in assay [1] and in assay [8] was inactive. As for `[Cl][Sn]([c]1ccccc1)([c]1ccccc1)[c]1ccccc1`, in [5], the AC50 is 746 nM (active). The outcome in assay [6] was inactive. Consider `Brc1ccc(Br)cc1`, for which, in assay [9], the outcome was inactive. Same read-out and setting: for `O=S(=O)(C(Cl)(Cl)Cl)C(Cl)(Cl)Cl` the value was “inactive”. On to `Cc1cc(C(C)(C)c2ccc(O)c(C)c2)ccc1O`, for which the AC50 in assay [5] is 2930 nM (active). The compound was classed as inactive in assay [2], in assay [6] and in [7]. With `CCOP(=S)(OCC)OP(=S)(OCC)OCC`, in [2], the AC50 was 17.8 µM (active).
